Common to all, as to format: functional
The target in test [1] is Solute carrier family 2, facilitated glucose transporter member 1 (Homo sapiens) (UniProt P11166). Description: ST_JUDE_LEISH: Cytotoxicity at 2uM final concentration against transgenic Leishmania Mexicana promastigotes LmGLUT1 that are glucose transport deficient and complemented with the human glucose transporter GLUT1. Activity is measured by DNA content using SYBR green in vitro.

Test [2] concerns the target Hexose transporter 1 (Plasmodium falciparum) (UniProt O97467). Description: ST_JUDE_LEISH: Cytotoxicity at 2uM final concentration against transgenic Leishmania Mexicana promastigotes LmPfHT that are glucose transport deficient and complemented with the Plasmodium falciparum hexose transporter. Activity is measured by DNA content using SYBR green in vitro.
Test [3] deals with Glucose transporter (Leishmania mexicana) (UniProt O61059). Description: ST_JUDE_LEISH: Cytotoxicity at 2uM final concentration against transgenic Leishmania Mexicana promastigotes LmGT2 that are glucose transport deficient and complemented with the L. Mexicana glucose transporter 2. Activity is measured by DNA content using SYBR green in vitro.

What is called inhibition is the drop in the measured response relative to a control, in per cent.

Chain of Solute carrier family 2, facilitated glucose transporter member 1 (Homo sapiens) (P11166 whole entry): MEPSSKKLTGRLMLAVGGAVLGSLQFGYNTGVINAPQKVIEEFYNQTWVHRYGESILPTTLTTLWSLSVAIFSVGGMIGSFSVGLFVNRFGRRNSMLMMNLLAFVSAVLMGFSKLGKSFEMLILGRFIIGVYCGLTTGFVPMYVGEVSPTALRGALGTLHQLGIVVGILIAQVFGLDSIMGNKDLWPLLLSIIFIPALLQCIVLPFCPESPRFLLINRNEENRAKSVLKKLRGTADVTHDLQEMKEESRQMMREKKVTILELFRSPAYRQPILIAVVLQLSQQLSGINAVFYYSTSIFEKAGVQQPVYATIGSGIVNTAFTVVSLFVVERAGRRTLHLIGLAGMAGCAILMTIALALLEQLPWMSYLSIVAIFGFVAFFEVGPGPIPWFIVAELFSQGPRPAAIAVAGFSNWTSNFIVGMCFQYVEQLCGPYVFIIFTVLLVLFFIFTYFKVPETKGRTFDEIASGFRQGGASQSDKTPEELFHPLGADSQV

Take `CCC[C@@H]([C@@H](CC1CCC(C)CC1)C(=O)N[C@@H](CO)C(=O)Nc1nccs1)N(O)C=O` (some centres undefined): the inhibition in test [1] was 1.25%; in test [2], 2.18%; in test [3], 1.54%.
The like results for `CC1CCN(C(=O)[C@H](Cc2c[nH]c3ccccc23)NS(=O)(=O)c2ccc(Cl)cc2)CC1` were, in that order, 1.32%, 2.42% and 13.7%.
Turning to `Cc1cc(C)c(C)c(S(=O)(=O)N2CCCCC(c3ccc(F)c(F)c3)=N2)c1C`, the inhibition in test [1] is 2.94%; in test [2], -0.61%; in test [3], 6.62%.
In the same order, the values of `CN1CCN(c2cc3c(cc2Br)CCN3C(=O)Nc2ccc(-c3cnc4ccccc4c3)cc2)CC1` are 107%, 100% and 109%.
Take `CC[C@H](C)CNC(=O)c1cncc(-c2ccc(CNC3CCCC3)cc2)c1`: the results for the inhibition in test [1], in test [2] and in test [3] were 2.12%, 1.43% and 1.7%, respectively.
In the same order, the values of `NC1=NC(c2ccccc2)N(c2ccc(Cl)c(Cl)c2)C(N)=N1` (centres undefined) are 9.2%, 7.89% and 9.84%.
The like results for `CN1CCC(N(Cc2ccc(-c3cnc(NCc4ccccc4)nc3)cc2)S(=O)(=O)c2ccccc2)CC1` were, in that order, 14%, 12.1% and 3.05%.
In the case of `Cc1cc(NC(=O)CCN2CCN(c3cccc(Cl)c3Cl)CC2)ccc1N1CCN(C(C)C)CC1`, the inhibition was -0.22% in test [1], -0.39% in test [2] and -2.11% in test [3].
In the same order, the values of `COc1ccc(O)c(Cc2cnc3nc(N)[nH]c(=O)c3c2C)c1` are 1.02%, 0.5% and 4.01%.
The like results for `CN1CCN(c2cccc(NC(=O)c3ccc(-c4ccc(C#N)cc4)cc3)c2)CC1` were, in that order, 8.25%, 3.32% and 5.96%.
With `O=C(Nc1ccc(CN2CCCCC2)cc1)c1ccc(COc2ccc([N+](=O)[O-])cc2)o1`, the inhibition in test [1] turned out to be 4.55%; in test [2], 3.4%; in test [3], 0.44%.
Take `Cc1ccc(NC(=O)c2ccc(C(=O)NC3CCN(CC4CCCCC4)CC3)cc2)cc1`: the inhibition amounted to 2.26% in test [1], 3.07% in test [2] and 1.65% in test [3].
In the same order, the values of `Cc1cccc2nc(-c3ccc(-c4cccc(CNCc5ccccc5)c4)s3)[nH]c12` are -1.26%, -0.6% and -0.69%.
For the compound `COC(=O)c1cccc(NC(=O)NC2CCN(c3ccnc(Nc4cc(OC)c(OC)c(OC)c4)n3)C2)c1` (centres undefined), the inhibition in test [1] came out at 10.5%; in test [2], 6.39%; in test [3], 8.79%.
In the case of `CCCC(C)Nc1nc(C)cc(NCCC(=O)Nc2ccccc2)n1` (centres undefined), the inhibition is 6.84% in test [1], 8.38% in test [2] and 2.55% in test [3].
On to `c1ccc(-c2cc3cccc(-c4nc5cnccc5[nH]4)c3o2)cc1`, for which the inhibition amounted to 10.8% in test [1], 11.5% in test [2] and 10.6% in test [3].
The like results for `Cc1ccc(NC(=O)c2nc(N3CCN(c4ccncc4)CC3)ccc2Cl)cc1F` were, in that order, 13.1%, 7.01% and 5.57%.
The like results for `O=C(Nc1ccc(Cn2nc(Cl)c(N3CCNCC3)cc2=O)cc1)Nc1ccc(-c2ccccc2)cc1` were, in that order, 14%, 9.91% and 11.4%.
In the same order, the values of `COc1cc(C(=O)Nc2cccc(-c3cn4ccc(C)cc4n3)c2)cc(OC)c1OC` are 17.1%, 8.22% and 6.63%.
Regarding `Cc1cc(NCCc2ccccc2)nc(NC(=N)Nc2ccc(Cl)cc2)n1`, the inhibition was 0.08% in test [1], 2.1% in test [2] and -1.21% in test [3].
The like results for `O=C(Nc1cccc(CN2CCCN(Cc3ccc(O)cc3)CC2)c1)c1ccc(-c2ccccc2)cc1` were, in that order, 1.14%, 0.52% and -2.97%.
In the same order, the values of `Cc1cc(=O)[nH]c(-n2nc(C)cc2NC(=O)C(c2ccccc2)c2ccccc2)n1` are 20.5%, 29.6% and 6.5%.
In the same order, the values of `CCCCC(=O)Nc1cc(=O)[nH]c2nc(-c3ccc(Cl)cc3)nn12` are -1.02%, 3.54% and -0.39%.
With `O=C(NCCCc1ccccc1)c1csc(C2CCCN(C(=O)c3ccc(O)c(-c4ccccc4)c3)C2)n1` (centres undefined), the inhibition in test [1] was 2.11%; in test [2] it was 0.46%; in test [3], -4.23%.
Take `CCCCCCc1cc(Oc2c(I)cc(C[C@H](N)C(=O)O)cc2I)ccc1O`: the inhibition in test [1] is 0.33%; in test [2] it was 1.79%; in test [3], -0.38%.
In the same order, the values of `N=C(N)NN=CC(=O)Nc1ccc(C(F)(F)F)cc1` are -0.81%, -0.97% and 3.39%.
Regarding `Cc1cccc2nc(-c3cccc(-c4ccc(NC(=O)CS(C)(=O)=O)cc4)c3)[nH]c12`, the inhibition in test [1] is -0.47%; in test [2], 3.33%; in test [3], 3.81%.
In the same order, the values of `CO/C(=C\C=C\c1cc2cc(Cl)c(Cl)cc2[nH]1)C(=O)NCCCN1CCN(c2cccc(OCC(=O)Nc3ccccc3)c2)CC1` are 8.53%, 8.92% and 5.76%.
The like results for `COc1ccc(CNc2ccc3nc(N)nc(N)c3c2)cc1` were, in that order, -2.31%, 1.62% and -1.87%.
The like results for `CC(=O)c1c(Cc2cccc(C(F)(F)F)c2)c[nH]c1C` were, in that order, 5.85%, 3.6% and -0.87%.
As for `COc1cc2nc(N(C)C)nc(Nc3ccc4c(cnn4Cc4ccccc4)c3)c2cc1OC`, the inhibition is -0.58% in test [1], -0.17% in test [2] and 2.85% in test [3].
In the same order, the values of `Clc1ccc(CNc2nc(NCCc3c[nH]cn3)nc(N3CCCC4CCCCC43)n2)cc1` (centres undefined) are 3.99%, 4.86% and 3.89%.
In the case of `Cn1c(NC(=O)C2CCCN(C(=O)c3ccc(O)c(-c4ccc(Cl)c(Cl)c4)c3)C2)nc2ccccc21` (centres undefined), the inhibition in test [1] was 0.08%; in test [2], -0.09%; in test [3], -7.08%.

These data come from ChEMBL document CHEMBL3433997, “St. Jude Leishmania screening dataset” (2016).
